From ChEMBL document CHEMBL3988442, “University of Dundee, Small-Polar-MMV Screening Library” (2021)
Screen size: about 69,000 compounds; about 950 (1.4%) showed an effect of 50% or more. The full list was thinned out, with strong results kept by preference.

Each compound was assayed on Mycobacterium tuberculosis (assay: Cornell M. t heat shock assay; note: in the data most compounds retested in dose-response had high values).
Type: functional, organism-based
Design: dose or concentration left out as unconfirmed

Row | Compound | Percent Effect [%]
1 | O=C(Nc1ccc(F)cc1)C1CSCN1 (centres undefined) | 55.12
2 | CC1(C)CC(=O)N(CC(=O)Nc2ccon2)c2ccccc21 | 77.91
3 | Cc1nn(C)cc1CN1CCc2c(nc(-c3ccccn3)[nH]c2=O)C1 | 2.88
4 | COCCNC(=O)Cn1c(-c2ccc(Cl)cc2)nc(C)c(CCO)c1=O | 50.09
5 | Cc1ccccc1CS(=O)(=O)Cc1nc(C2CC2)no1 | 92.63
6 | O=C(O)C(F)(F)F.O=C(O)C(F)(F)F.c1cc(CN2CCc3ncc(CN4CCCCC4)n3CC2)cs1 | -20.06
7 | N#CC1=C(N)Nn2c(nnc2-c2ccccc2Br)S1 | -17.22
8 | CN(C)Cc1ccccc1NC(=O)c1ccc(C#N)cc1 | -24.53
9 | O=C(O)C(F)(F)F.O=C(O)C(F)(F)F.O=C(c1c[nH]cn1)N1CCC(F)(F)C2(CCN(c3ccccn3)C2)C1 (centres undefined) | 6.804
10 | CCCNC(=O)c1cc2c(s1)CCN2C(=O)CN(C)C.O=C(O)C(F)(F)F | 1.454
11 | CCCc1nc(CNCC2CCCN2c2cccnn2)cs1 (centres undefined) | 2.805
12 | Cc1nc(CN2C[C@@H]3CN(C(=O)c4cccn4C)C[C@@H]3C2=O)cs1.O=C(O)C(F)(F)F | -10.46
13 | COc1cccc(CN2C[C@@H]3COC[C@]3(CN3CCOCC3)C2)c1.O=C(O)C(F)(F)F.O=C(O)C(F)(F)F | -20.77
14 | O=C1N(Cc2ccc(F)c(F)c2)CCCC12CCN(C1CCCC1)C2 (centres undefined) | 48.94
15 | CCCC(O)CN1CCC(=O)N(Cc2ccccc2)Cc2ccccc21 (centres undefined) | 5.738
16 | O=C(O)C(F)(F)F.c1ccc(N2CCOC3(CCCN(c4ncccn4)C3)C2)nc1 (centres undefined) | 36.25
17 | CN1CC(=O)N(c2ccccc2)CC12CCN(CC1CCOCC1)C2.O=C(O)C(F)(F)F.O=C(O)C(F)(F)F (centres undefined) | 3.802
18 | Cc1nc(CCN)cc(N2CCOc3ccc(Cl)cc3C2)n1 | 51.61
19 | CC(=O)N1CCC[C@@H](NCc2ccc(F)cc2)[C@@H]1c1ccc(C)s1 | 15.69
20 | CN(Cc1n[nH]c2c1CCCC2)c1nc(C2CC2)nc2c1CCNCC2 | 1.399
21 | CN(C)CCN1CCO[C@@H]2CN(C(=O)c3cccs3)CC[C@@H]2C1.O=C(O)C(F)(F)F.O=C(O)C(F)(F)F | -0.5819
22 | CC(=O)N1N=C(Cc2ccccc2)OC1C(=O)NCC(=O)OC(C)(C)C (centres undefined) | 11.49
23 | CC(=O)N1N=C(c2cccs2)OC1C(=O)NCCc1cccc(Cl)c1 (centres undefined) | 62.85

Row | Compound | Percent Effect [%]
24 | Cc1ccc2c(n1)N(CC1CC1)CCN(C(=O)c1ccncc1F)C2.O=C(O)C(F)(F)F.O=C(O)C(F)(F)F | -13.11
25 | O=C(O)C(F)(F)F.O=C(c1ccc(F)cc1)N1C[C@H]2CCC[C@@]2(COCc2ccccn2)C1 | 7.203
26 | CCOc1cc(CN(C)CC(=O)O)ccc1OC(F)F.Cl | -22.89
27 | O=C(O)C(F)(F)F.c1cncc(N2CC[C@@H]3CN(CC4CC4)C[C@@H]3C2)c1 | -51.37
28 | O=C(O)C(F)(F)F.c1csc(NCc2n[nH]c3c2CCN(CC2CC2)C3)n1 | -23.28
29 | Br.Cn1cc(CN2CCOC(c3cccc(-c4cncnc4)n3)C2)cn1 (centres undefined) | -10.8
30 | Cc1cc(NC(=O)CCc2ccsc2)n(C)n1 | 89.31
31 | O=C(c1csc2nc(-c3ccc(Cl)cc3)cn12)N1CCCC(CO)C1 (centres undefined) | 17.74
32 | Cc1nc(CN2C[C@@H]3CN(C(=O)c4ccnnc4)C[C@@H]3C2=O)cs1.O=C(O)C(F)(F)F | 0.6336
33 | CC(C)CN1CCC(N2CCC(C(=O)N(C)C)CC2)CC1.O=C(O)C(F)(F)F.O=C(O)C(F)(F)F | 9.102
34 | CCCN1C[C@H]2CC[C@@H]1CN(Cc1cccc(-n3cccn3)c1)C2 | -1.729
35 | Cc1cnc(C(=O)N2C[C@H]3CC[C@@H]2CN(c2cnccn2)C3)cn1 | -7.052
36 | CC(C)Oc1ncnc2c1CCN(Cc1ccco1)CC2.O=C(O)C(F)(F)F | -23.01
37 | COc1ccc(-c2cc3cccn(CC(=O)N4CCOCC4)c-3n2)cc1 | -34.2
38 | O=C(NCCCNc1ccc(C(F)(F)F)cn1)c1ccc(F)cc1 | 26.36
39 | Br.COc1ccc(C(=O)CN(C2=NCCCCC2)c2ccccc2)cc1 | 22.41
40 | Oc1cccc(-c2cc(C3CCN(Cc4cncnc4)C3)ccn2)c1 (centres undefined) | 20.76
41 | Cc1nc(COC[C@@H]2CC[C@H]3[C@H](CCN3c3ccccn3)O2)cs1.O=C(O)C(F)(F)F | -8.365
42 | Cc1ncsc1CN1C[C@H](C(=O)NCC2CC2)[C@@H]2CCO[C@@H]2C1.O=C(O)C(F)(F)F | -4.533
43 | CCc1cc(NCCNC(=O)c2cccnc2)n2nc(C)c(C)c2n1 | -20.84
44 | CN(C)S(=O)(=O)N1C[C@H]2C[C@H](C(=O)NCc3ccccc3)[C@@H](C1)O2 | -32.32
45 | Cc1nc(CN2CCc3ncnc(-c4cccnc4)c3CC2)cs1.O=C(O)C(F)(F)F.O=C(O)C(F)(F)F | -25.69
46 | Cn1ccc(C(=O)N2CCC[C@]3(C[C@@H](OCc4ccccn4)CO3)C2)n1.O=C(O)C(F)(F)F | -3.608

Row | Compound | Percent Effect [%]
47 | Cc1cccc(CN(Cc2ccccn2)Cc2ncc(C(C)(C)C)o2)c1 | 77.52
48 | O=C(c1cc(COc2ccc3c(c2)OCO3)[nH]n1)N1CCSCC1 | 62.66
49 | Cc1ccc(C(=O)N2Cc3c(CN4CCCCC4)nn(C)c3C2)cc1F.O=C(O)C(F)(F)F | -32.35
50 | CC(NC(=O)NCCCN1CCCC1)c1nncn1C (centres undefined) | -5.961
51 | Cc1nc(C(Cc2ccsc2)NC(=O)CN2CCOCC2)sc1C (centres undefined) | -3.287
52 | CC(OCC1CC1)C(=O)Nc1nccn1Cc1ccccc1 (centres undefined) | 81.58
53 | O=C(CN1CCCC(c2ccn[nH]2)C1)Nc1nncs1 (centres undefined) | 98.23
54 | COC1CN(C(=O)OCC(C)C)CCC(=O)N(C)c2ccccc21 (centres undefined) | 53.04
55 | COc1ccc(CN(Cc2cncn2C)CC2CCCO2)cc1.O=C(O)CC(O)(CC(=O)O)C(=O)O (centres undefined) | 1.542
56 | COCC1c2c(cnn2C)CCN1Cc1cccc(C)c1.O=C(O)C(F)(F)F.O=C(O)C(F)(F)F (centres undefined) | -46.03
57 | Cl.Cl.c1ccc2c(c1)C(NC1CCCC1)CC21CCNCC1 (centres undefined) | -6.748
58 | Cc1cnc(NC(=O)c2csc(NCC(C)C)n2)s1 | 103.8
59 | CCC(NC(=O)Nc1ccc(OC)c(C)c1)c1noc(C)n1 (centres undefined) | 14
60 | CCOCCCn1c(NC(=O)c2cc(C)no2)nc2ccccc21 | 4.963
61 | Cc1cc(F)ccc1N1CCC(N2C[C@@H](C)[C@@](C)(O)C2)CC1 | 33.53
62 | O=C(O)C(F)(F)F.O=C1C[C@H]2[C@@H](CCN2C(=O)c2ccc[nH]2)N1CCN1CCCC1 | -37.83
63 | Cc1nnc(N2CCCC3(CN(Cc4cccnc4)CCO3)C2)o1.O=C(O)C(F)(F)F.O=C(O)C(F)(F)F.O=C(O)C(F)(F)F (centres undefined) | -2.58
64 | O=C(c1ccsc1)N1CC[C@H]2C[C@@H](c3nnc(C4CC4)o3)O[C@@H]2C1 | 26.95
65 | CC(C)(C)c1cc(NC(=O)CN2CCCC2Cn2cccn2)on1 (centres undefined) | 77.39
66 | c1csc(-c2nc(CNCCn3cccn3)cs2)c1 | 10.7
67 | C[C@H]1CN(CC2CCOCC2)C[C@@]12CCN(Cc1cccnc1)C2=O.O=C(O)C(F)(F)F.O=C(O)C(F)(F)F | 4.288
68 | Cc1ccc(CN2CC[C@@H]3OCCN(S(C)(=O)=O)[C@H]3CC2)s1.O=C(O)C(F)(F)F | 16.37
69 | Cl.Nc1ncc(-c2csc(NC(=O)C[C@H]3COCCN3)n2)cn1 | -19.35

Row | Compound | Percent Effect [%]
70 | CCOC(=O)N1CC(=O)N(Cc2cccc(OC)c2OC)CC(O)C1 (centres undefined) | 45.58
71 | Cc1sc2c(C3CCNCC3)nc(Nc3cccc(F)c3)n2c1C.Cl | 26.64
72 | O=C1NCC2(CCCN(C(=O)CCn3cnc4ccccc43)CC2)O1 (centres undefined) | -31.86
73 | O=C1CCNc2ncc(-c3ccccc3Cl)cc2CN1C1CC1 | 39.75
74 | Nc1cc(N2CCCC(COc3ccc(F)cc3)C2)ncn1 (centres undefined) | -15.24
75 | Cc1ccc(Cl)cc1N1CCC(CNC(=O)Cn2cccn2)C1 (centres undefined) | 6.122
76 | Cc1cnc(C(=O)N2CCCC(c3c(C)c(=O)nc4n3CCC4)C2)cn1.Cl (centres undefined) | -2.984
77 | NCC1CCC2(CCN(C(=O)c3ccccn3)CC2)CO1.O=C(O)C(F)(F)F.O=C(O)C(F)(F)F (centres undefined) | 3.829
78 | Cc1cc(NCCSc2nccn2C)n2ncnc2n1 | -35.12
79 | CN(Cc1cccnc1)c1nc(-c2ccccn2)nc2c1CCNCC2 | 7.828
80 | Cc1noc(C)c1CN1CCO[C@H]2CN(Cc3ccc(F)cc3)C[C@H]21.O=C(O)C(F)(F)F.O=C(O)C(F)(F)F | -6.13
81 | CN(Cc1ccnc2ccccc12)C1CCS(=O)(=O)C1.O=C(O)CC(O)(CC(=O)O)C(=O)O (centres undefined) | 6.818
82 | CCc1nc(CNCC2CCCN2c2cccnn2)cs1 (centres undefined) | 0.6291
83 | Cc1ccc(CN(CCCn2ccnc2)Cc2cnc(N(C)C)nc2)s1.O=C(O)CC(O)(CC(=O)O)C(=O)O | -30.9
84 | O=C(NC1CCCC1)c1nc2c(o1)CN(C(=O)CO)C2 | 10.14
85 | COc1cccc(OC)c1CN1CC(=O)N(c2ccc(C)cc2)CC1C (centres undefined) | 53.82
86 | O=C1CCNc2ncc(-c3cccc(Cl)c3)cc2CN1C1CC1 | 61.09
87 | Fc1ccc(CN2CC[C@H]3O[C@@H](COCC4CCOCC4)CC[C@H]32)cc1.O=C(O)C(F)(F)F | -16.61
88 | CC(=O)N1Cc2ccnn2CC(C(=O)NCc2cccnc2)C1.O=C(O)C(F)(F)F (centres undefined) | 37.04
89 | CC(Nc1nc(-c2ccccc2)nc2c1CCNCC2)c1nccs1 (centres undefined) | 20.74
